PubChem BioAssay AID1159580 (chemical genetic matrix, 2015)
The whole screen tested about 5,500 compounds, of which about 2,000 (36%) were called active. Roughly 18% stayed inconclusive and do not appear here. No stated cut-off is given here; in the data, active means normalized growth mostly below about 0.91 (no sharp cut-off); inconclusive means no clear call, values can overlap the other calls; inactive means mostly above about 0.92. Some of the results follow.

Experiment: chemical genetic growth profiling, strain panel (AID 1159580);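 further: tested at 20 µM; growth read once vehicle control cultures reached saturation at 30 °C; 1 = growth at the plate median or of vehicle wells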
Settings: growth OD

Measured: normalized growth

O=C(O)c1cc(=O)c2cccc(O)c2[nH]1
inactive: S. cerevisiae deletion strains, locus YJR075W, strain HOC1, stronger effect = lower value 0.974 | S. cerevisiae deletion strains, locus YKL009W, strain mrt4, stronger effect = lower value 0.965 | S. cerevisiae deletion strains, locus YKL068W, stronger effect = lower value 0.976 | S. cerevisiae deletion strains, locus YKL085W, strain MDH1 (second series), stronger effect = lower value 0.964 | S. cerevisiae deletion strains, locus YKL085W, strain MDH1, stronger effect = lower value 0.964 | S. cerevisiae deletion strains, locus YKL160W, strain elf1, stronger effect = lower value 1.05 | S. cerevisiae deletion strains, locus YKL190W, strain CNB1, stronger effect = lower value 0.982 | S. cerevisiae deletion strains, locus YKR001C, strain vps1, stronger effect = lower value 1 | S. cerevisiae deletion strains, locus YKR026C, strain gcn3, stronger effect = lower value 1.01 | S. cerevisiae deletion strains, locus YKR091W, strain srl3, stronger effect = lower value 1.01 | S. cerevisiae deletion strains, locus YLL001W, strain dnm1, stronger effect = lower value 1.02 | S. cerevisiae deletion strains, locus YLL026W, stronger effect = lower value 1.02 | S. cerevisiae deletion strains, locus YLL041C, strain sdh2, stronger effect = lower value 1 | S. cerevisiae deletion strains, locus YLR027C, strain aat2, stronger effect = lower value 0.996 | S. cerevisiae deletion strains, locus YLR039C, strain RIC1, stronger effect = lower value 0.968 | S. cerevisiae deletion strains, locus YLR058C, strain SHM2, stronger effect = lower value 0.987 | S. cerevisiae deletion strains, locus YLR102C, strain apc9, stronger effect = lower value 0.979 | S. cerevisiae deletion strains, locus YLR113W, strain HOG1, stronger effect = lower value 0.99 | S. cerevisiae deletion strains, locus YLR221C, strain rsa3, stronger effect = lower value 0.995 | S. cerevisiae deletion strains, locus YLR258W, strain gsy2, stronger effect = lower value 1.03 | S. cerevisiae deletion strains, locus YLR262C, strain YPT6 (second series), stronger effect = lower value 1.01 | S. cerevisiae deletion strains, locus YLR262C, strain YPT6, stronger effect = lower value 0.971 | S. cerevisiae deletion strains, locus YLR268W, strain sec22, stronger effect = lower value 0.916 | S. cerevisiae deletion strains, locus YLR320W, strain mms22, stronger effect = lower value 1.01 | S. cerevisiae deletion strains, locus YLR330W, strain CHS5, stronger effect = lower value 0.991 | S. cerevisiae deletion strains, locus YLR342W, strain FKS1 (second series), stronger effect = lower value 1.08 | S. cerevisiae deletion strains, locus YLR342W, strain FKS1, stronger effect = lower value 1.02 | S. cerevisiae deletion strains, locus YLR357W, strain rsc2, stronger effect = lower value 1.05 | S. cerevisiae deletion strains, locus YLR370C, strain arc18, stronger effect = lower value 1.04 | S. cerevisiae deletion strains, locus YLR371W, strain rom2, stronger effect = lower value 0.98 | S. cerevisiae deletion strains, locus YLR384C, strain iki3, stronger effect = lower value 1.02 | S. cerevisiae deletion strains, locus YLR418C, strain cdc73, stronger effect = lower value 1.03 | S. cerevisiae deletion strains, locus YML016C, strain PPZ1, stronger effect = lower value 1 | S. cerevisiae deletion strains, locus YML032C, strain rad52, stronger effect = lower value 0.961 | S. cerevisiae deletion strains, locus YML120C, strain ndi1, stronger effect = lower value 1.01 | S. cerevisiae deletion strains, locus YML124C, strain tub3, stronger effect = lower value 0.977 | S. cerevisiae deletion strains, locus YMR058W, strain fet3, stronger effect = lower value 1.02 | S. cerevisiae deletion strains, locus YMR078C, strain ctf18, stronger effect = lower value 0.991 | S. cerevisiae deletion strains, locus YMR125W, strain sto1, stronger effect = lower value 1.02 | S. cerevisiae deletion strains, locus YMR129W, stronger effect = lower value 1.02 | S. cerevisiae deletion strains, locus YMR205C, strain PFK2, stronger effect = lower value 1.02 | S. cerevisiae deletion strains, locus YMR223W, strain ubp8, stronger effect = lower value 1.03 | S. cerevisiae deletion strains, locus YMR231W, strain pep5, stronger effect = lower value 1.01 | S. cerevisiae deletion strains, locus YMR263W, strain SAP30, stronger effect = lower value 0.975 | S. cerevisiae deletion strains, locus YMR307W, strain GAS1, stronger effect = lower value 1.09 | S. cerevisiae deletion strains, locus YNL067W, strain RPL9B, stronger effect = lower value 0.967 | S. cerevisiae deletion strains, locus YNL071W, strain lat1, stronger effect = lower value 1.02 | S. cerevisiae deletion strains, locus YNL128W, strain TEP1, stronger effect = lower value 0.983 | S. cerevisiae deletion strains, locus YNL153C, strain GIM3, stronger effect = lower value 0.97 | S. cerevisiae deletion strains, locus YNL183C, strain NPR1, stronger effect = lower value 0.917 | S. cerevisiae deletion strains, locus YNL209W, strain ssb2, stronger effect = lower value 0.999 | S. cerevisiae deletion strains, locus YNL233W, strain BNI4, stronger effect = lower value 0.97 | S. cerevisiae deletion strains, locus YNL248C, strain rpa49, stronger effect = lower value 1.03 | S. cerevisiae deletion strains, locus YNL250W, strain rad50, stronger effect = lower value 0.967 | S. cerevisiae deletion strains, locus YNL271C, strain bni1, stronger effect = lower value 0.976 | S. cerevisiae deletion strains, locus YNL298W, strain CLA4, stronger effect = lower value 0.987 | S. cerevisiae deletion strains, locus YNL307C, strain MCK1, stronger effect = lower value 0.981 | S. cerevisiae deletion strains, locus YNL322C, strain KRE1 (second series), stronger effect = lower value 1.03 | S. cerevisiae deletion strains, locus YNL322C, strain KRE1, stronger effect = lower value 0.984 | S. cerevisiae deletion strains, locus YNR049C, strain mso1, stronger effect = lower value 1.02 | S. cerevisiae deletion strains, locus YNR052C, strain pop2, stronger effect = lower value 1 | S. cerevisiae deletion strains, locus YOL006C, strain TOP1, stronger effect = lower value 1.02 | S. cerevisiae deletion strains, locus YOL012C, strain htz1 0.728 | S. cerevisiae deletion strains, locus YOL147C, strain pex11, stronger effect = lower value 0.985 | S. cerevisiae deletion strains, locus YOR001W, strain rrp6, stronger effect = lower value 0.956 | S. cerevisiae deletion strains, locus YOR061W, strain CKA2, stronger effect = lower value 0.992 | S. cerevisiae deletion strains, locus YOR069W, strain VPS5, stronger effect = lower value 0.991 | S. cerevisiae deletion strains, locus YOR070C, strain gyp1, stronger effect = lower value 1.02 | S. cerevisiae deletion strains, locus YOR080W, strain dia2, stronger effect = lower value 1.01 | S. cerevisiae deletion strains, locus YOR083W, strain WHI5, stronger effect = lower value 1.05 | S. cerevisiae deletion strains, locus YOR106W, strain vam3, stronger effect = lower value 1.03 | S. cerevisiae deletion strains, locus YOR136W, strain idh2, stronger effect = lower value 0.99 | S. cerevisiae deletion strains, locus YOR144C, strain elg1, stronger effect = lower value 0.99 | S. cerevisiae deletion strains, locus YOR184W, strain ser1, stronger effect = lower value 0.972 | S. cerevisiae deletion strains, locus YOR231W, strain MKK1, stronger effect = lower value 0.982 | S. cerevisiae deletion strains, locus YOR265W, strain rbl2, stronger effect = lower value 1.01 | S. cerevisiae deletion strains, locus YOR270C, strain vph1, stronger effect = lower value 0.995 | S. cerevisiae deletion strains, locus YOR290C, strain snf2, stronger effect = lower value 1.06 | S. cerevisiae deletion strains, locus YOR316C, strain cot1, stronger effect = lower value 0.966 | S. cerevisiae deletion strains, locus YPL051W, strain arl3, stronger effect = lower value 1.04 | S. cerevisiae deletion strains, locus YPL055C, strain LGE1, stronger effect = lower value 0.951 | S. cerevisiae deletion strains, locus YPL078C, strain atp4, stronger effect = lower value 1.04 | S. cerevisiae deletion strains, locus YPL106C, strain sse1, stronger effect = lower value 1.03 | S. cerevisiae deletion strains, locus YPL240C, strain hsp82, stronger effect = lower value 1.01 | S. cerevisiae deletion strains, locus YPL241C, strain CIN2, stronger effect = lower value 0.982 | S. cerevisiae deletion strains, locus YPL256C, strain CLN2, stronger effect = lower value 0.965 | S. cerevisiae deletion strains, locus YPR119W, strain clb2, stronger effect = lower value 0.987 | S. cerevisiae deletion strains, locus YPR141C, strain kar3, stronger effect = lower value 0.97 | S. cerevisiae deletion strains, locus YPR163C, strain tif3, stronger effect = lower value 0.989 | S. cerevisiae deletion strains, locus YPR167C, strain met16, stronger effect = lower value 0.973 | S. cerevisiae deletion strains, strain wtn01, stronger effect = lower value 0.995 | S. cerevisiae strains, strain wild type, stronger effect = lower value 1
